Laboratory results taken from PubChem BioAssay (NCATS).
Records with an inconclusive call do not appear. Entries that show only a call come without a potency. Values without a mark were called inactive. Calls of active or inactive are those of the source. Calls follow the shape of the dose curve; as a rule, active = well fitted curve in the direction sought with a large enough effect; inconclusive = small, poorly fitted or top-dose-only effect, or another doubt; inactive = no such curve, though single readings can be large; an effect the other way counts as inactive or inconclusive. Where a SMILES comes first, the peptide text is derived from it. Bridges are numbered along the chain shown (N, C = ends). [ ]: non-standard residue; d: D form. hArg = N=C(N)NCCCC[C@H](N)C(=O)O; Mpa = O=C(O)CCS

Legend:
[1] = molecular target: Voltage-gated inwardly rectifying potassium channel KCNH2 (Homo sapiens) (UniProt Q12809); assay: qHTS Assay for Small Molecule Inhibitors of the Human hERG Channel Activity (AID 588834); conditions: U2OS BacMam hERG, FluxOR thallium flux fluorescence; series mostly up to 46.1 µM;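 also: lower thallium flux fluorescence means stronger hERG block; nearly all actives have a fitted effect of over 50% in size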; also: potency is read from the fitted curve at half-maximal effect
Sequence of Voltage-gated inwardly rectifying potassium channel KCNH2 (Homo sapiens) (Q12809 whole entry, looked up): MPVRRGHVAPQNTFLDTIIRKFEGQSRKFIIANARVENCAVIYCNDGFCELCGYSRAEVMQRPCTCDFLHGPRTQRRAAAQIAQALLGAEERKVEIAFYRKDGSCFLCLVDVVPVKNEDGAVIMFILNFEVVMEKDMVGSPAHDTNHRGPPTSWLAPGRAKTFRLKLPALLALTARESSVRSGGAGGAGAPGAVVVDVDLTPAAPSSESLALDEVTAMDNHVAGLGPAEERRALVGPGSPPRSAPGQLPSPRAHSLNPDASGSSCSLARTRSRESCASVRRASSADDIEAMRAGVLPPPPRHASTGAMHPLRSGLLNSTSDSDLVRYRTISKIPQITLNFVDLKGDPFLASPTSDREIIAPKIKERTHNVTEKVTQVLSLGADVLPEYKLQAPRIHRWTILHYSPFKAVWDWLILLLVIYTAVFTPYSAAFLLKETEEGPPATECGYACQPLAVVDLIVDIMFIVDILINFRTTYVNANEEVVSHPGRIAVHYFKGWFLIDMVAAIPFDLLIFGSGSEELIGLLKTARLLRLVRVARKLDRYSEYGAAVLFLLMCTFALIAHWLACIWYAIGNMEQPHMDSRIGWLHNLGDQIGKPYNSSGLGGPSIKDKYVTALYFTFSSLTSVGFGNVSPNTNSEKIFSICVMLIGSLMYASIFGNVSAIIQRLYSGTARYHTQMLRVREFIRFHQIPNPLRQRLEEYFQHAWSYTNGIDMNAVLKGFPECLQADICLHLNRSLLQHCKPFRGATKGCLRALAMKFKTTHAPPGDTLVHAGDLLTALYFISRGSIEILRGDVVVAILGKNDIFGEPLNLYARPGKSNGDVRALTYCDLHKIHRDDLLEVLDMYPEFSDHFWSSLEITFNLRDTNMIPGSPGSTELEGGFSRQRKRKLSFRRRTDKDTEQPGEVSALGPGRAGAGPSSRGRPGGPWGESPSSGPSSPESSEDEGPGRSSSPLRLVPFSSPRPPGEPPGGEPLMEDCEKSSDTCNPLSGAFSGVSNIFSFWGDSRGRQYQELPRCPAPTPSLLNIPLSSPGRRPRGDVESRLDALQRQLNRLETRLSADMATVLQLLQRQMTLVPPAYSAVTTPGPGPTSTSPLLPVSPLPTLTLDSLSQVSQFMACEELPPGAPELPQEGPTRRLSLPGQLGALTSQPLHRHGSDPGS
Outline: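 Blockade is seen as reduced FluxOR thallium-flux fluorescence in U2OS cells expressing hERG from a BacMam construct, in Opti-MEM with 2% FCS. Concentration-response data fitted to the Hill equation for AC50.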

[2] = molecular target: Luciferin 4-monooxygenase (Photinus pyralis) (UniProt P08659); assay: Biochemical firefly luciferase enzyme assay for NPC (AID 624030);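 also: purified P. pyralis luciferase at 10 nM with luciferin and ATP substrate; nearly all actives have a fitted effect of over 70% in size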; conditions: purified P. pyralis luciferase, luminescence, 5 min; series mostly up to 58.6 µM
Sequence of Luciferin 4-monooxygenase (Photinus pyralis) (P08659 whole entry, looked up): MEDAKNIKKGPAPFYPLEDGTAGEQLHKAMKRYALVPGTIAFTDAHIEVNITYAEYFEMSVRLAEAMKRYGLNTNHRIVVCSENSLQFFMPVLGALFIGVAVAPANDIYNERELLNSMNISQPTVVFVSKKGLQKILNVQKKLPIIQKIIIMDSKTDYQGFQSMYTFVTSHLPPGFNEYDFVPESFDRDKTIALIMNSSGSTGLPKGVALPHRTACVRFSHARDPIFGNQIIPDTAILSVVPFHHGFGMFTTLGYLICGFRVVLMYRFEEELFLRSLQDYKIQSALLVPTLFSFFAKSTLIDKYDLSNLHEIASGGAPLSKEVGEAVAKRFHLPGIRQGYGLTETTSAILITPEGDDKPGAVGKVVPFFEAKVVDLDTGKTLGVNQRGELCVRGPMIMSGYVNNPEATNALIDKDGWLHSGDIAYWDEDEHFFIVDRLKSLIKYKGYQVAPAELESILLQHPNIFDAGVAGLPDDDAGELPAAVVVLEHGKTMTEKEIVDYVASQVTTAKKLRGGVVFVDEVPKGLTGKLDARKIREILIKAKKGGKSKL
Outline: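 Purified P. pyralis luciferase at 10 nM in 50 mM Tris Acetate (final), luminescence read within 5 minutes of enzyme addition to compounds. Activity normalised to PTC124 versus DMSO; concentration-response curves classed by r2, magnitude and activity.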

[3] = S16 Schwann cell viability assay (CellTiter-Glo assay) (AID 624031); conditions: S16 rat Schwann cells viability, 24 h; series mostly up to 57.5 µM;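 also: native untransfected S16 rat Schwann cells; cellular ATP luminescence as a viability measure; nearly all actives have a fitted effect of over 70% in size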
Outline: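 Rat S16 Schwann cells without reporter constructs received compound or DMSO for 24 h at 37 °C under 5% CO2. Cellular ATP was then quantified by CellTiter-Glo luminescence, with vehicle wells defined as 0% activity and cell-free wells as reference.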

[4] = S16 Schwann cell PMP22 intronic element firefly luciferase assay (AID 624032); conditions: S16 rat Schwann cells, PMP22 element FLuc, 24 h; series mostly up to 57.5 µM; also: nearly all actives have a fitted effect of over 30% in size
Outline: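 Rat S16 Schwann cells stably carrying firefly luciferase driven by a PMP22 intronic element, in 10% FBS, treated 24 h at 37 C. ONE-Glo luminescence normalized to PTC124 control and DMSO (0%); curves classed by r2, magnitude and activity.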

| SMILES | Potency [1] | Potency [2] | outcome [3] | Potency [4] |
| --- | --- | --- | --- | --- |
| COc1ccc(C(=O)NCc2ccc(OCCN(C)C)cc2)cc1OC | inactive | inactive | inactive | inactive |
| C[C@@H]1CCC[C@H](C)N1 | inactive | inactive | inactive | inactive |
| CCN(CC)CCOC(=O)C(c1ccccc1)c1ccccc1 | 2 µM (active) | inactive | inactive |  |
| O=C(NCN1CCOCC1)c1cnccn1 | inactive | inactive | inactive | inactive |
| O=C(O)c1ccc(OCCCOc2ccc(C(=O)O)cc2)cc1 | inactive | inactive | inactive |  |
| CN1C(=O)CC(c2ccccc2)C1=O (stereo not given) | inactive |  |  |  |
| Nc1ccncc1N | inactive | inactive | inactive | inactive |
| O=c1[nH]c(=O)c2ccccc2o1 | inactive | inactive | inactive | inactive |
| CC(N)CCCC(C)(C)O (stereo not given) | inactive | inactive | inactive | inactive |
| O=C(O)c1cc(=O)c2ccccc2o1 | inactive | inactive | inactive | inactive |
| CC(C(=O)O)c1ccc2c(c1)Cc1cccnc1O2 (stereo not given) | inactive | inactive | inactive | inactive |
| O=c1[nH]cnc2nc[nH]c12 | inactive | inactive | inactive | inactive |
| C[C@H]1COc2c(C3(N)CC3)c(F)cc3c(=O)c(C(=O)O)cn1c23 | inactive | inactive | inactive | inactive |
| C[N+](C)(C)CC[N+]1(C)Cc2c(Cl)c(Cl)c(Cl)c(Cl)c2C1 | inactive | inactive | inactive | inactive |
| Cc1[nH]c(C)c(Cl)c(=O)c1Cl | inactive | inactive | inactive | inactive |
| Cc1c(Cn2ccnc2)c2ccccc2n1CCC(=O)O | inactive | inactive | inactive |  |
| CC(=O)OC[C@H]1O[C@@](COC(C)=O)(O[C@H]2O[C@H](COC(C)=O)[C@@H](OC(C)=O)[C@H](OC(C)=O)[C@H]2OC(C)=O)[C@@H](OC(C)=O)[C@@H]1OC(C)=O | inactive | inactive | inactive | inactive |
| Cc1ccc(S(=O)(=O)NC(=O)NC2CCCCC2)cc1 | inactive | inactive | inactive |  |
| O[C@@H]1CO[C@H]2[C@@H]1OC[C@@H]2O | inactive | inactive | inactive | inactive |
| COc1ccc(C(=O)N2CCN(CC(=O)N3CCOCC3)CC2)cc1 | inactive | inactive | inactive |  |
| Cn1c([N+](=O)[O-])cnc1COC(N)=O | inactive | inactive | inactive | inactive |

| SMILES | Potency [1] | Potency [2] | outcome [3] | Potency [4] |
| --- | --- | --- | --- | --- |
| Nc1c2c(nc3c1CCC3)CCCC2 | inactive | inactive | inactive | inactive |
| COc1ccc(Cc2cnc(N)nc2N)cc1OC | inactive | inactive | inactive | inactive |
| O=C(O)CCC(=O)O | inactive | inactive | inactive | inactive |
| CC(CN(C)C)C(C)(O)Cc1ccc(Cl)cc1 (stereo not given) | 14.1 µM (active) | inactive | inactive | inactive |
| O=C(NCCCN1CCOCC1)c1ccc(Cl)cc1 | inactive | inactive | inactive | inactive |
| Nc1ncnc2c1ncn2[C@@H]1O[C@H](COP(=O)(O)O)[C@@H](O)[C@H]1O | inactive | inactive | inactive | inactive |
| NC(=O)NS(=O)(=O)c1ccc(N)cc1 | inactive | inactive | inactive | inactive |
| O=C(O)c1ccccc1OP(=O)(O)O | inactive | inactive | inactive | inactive |
| CNc1c2c(nn1C)CCCC2 | inactive | inactive | inactive | inactive |
| NS(=O)(=O)c1cc2c(cc1C(F)(F)F)NCNS2(=O)=O | inactive | inactive | inactive | inactive |
| Cc1cc(NC(=O)C2=C(O)c3ccccc3S(=O)(=O)N2C)no1 | inactive | inactive | inactive | inactive |
| Cc1cc(-n2nc3ccc(Cl)cc3n2)c(O)c(C(C)(C)C)c1 | inactive | inactive | inactive | inactive |
| O=C1CC[C@@H](C(=O)O)N1 | inactive | inactive | inactive | inactive |
| CC(=O)N(CC(O)CO)c1c(I)c(C(=O)NCC(O)CO)c(I)c(C(=O)NCC(O)CO)c1I (stereo not given) | inactive | inactive | inactive | inactive |
| CNCc1ccccc1 | inactive | inactive | inactive | inactive |
| NC(=O)[C@@H]1CSSCCC(=O)N[C@@H](CCCCN=C(N)N)C(=O)NCC(=O)N[C@@H](CC(=O)O)C(=O)N[C@@H](Cc2c[nH]c3ccccc23)C(=O)N2CCC[C@H]2C(=O)N1 ([Mpa][hArg]GDWPC-NH2; disulfide 1-7) | inactive | inactive | inactive | inactive |
| Cc1c(I)c(=O)n(-c2ccccc2)n1C | inactive | inactive | inactive | inactive |
| COC(=O)c1cccnc1 | inactive | inactive | inactive | inactive |
| COc1ccccc1OC(=O)Oc1ccccc1OC | inactive | inactive | inactive | inactive |
| O=C(O)CCCc1ccccc1 | inactive | inactive | inactive | inactive |
| CCc1cccc(CC)c1NC(=O)CN(CC(=O)O)CC(=O)O | inactive | inactive | inactive | inactive |
